The source of these data is PubChem BioAssay.

This is one part of the list. Calls of active or inactive are those of the source.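 The calls were made as follows: active = current increase at least 3 SD of the untreated controls above them in both duplicate recordings; inactive = the rest.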

Chain of Potassium voltage-gated channel subfamily KQT member 2 (Rattus norvegicus) (O88943 whole entry W236L, looked up): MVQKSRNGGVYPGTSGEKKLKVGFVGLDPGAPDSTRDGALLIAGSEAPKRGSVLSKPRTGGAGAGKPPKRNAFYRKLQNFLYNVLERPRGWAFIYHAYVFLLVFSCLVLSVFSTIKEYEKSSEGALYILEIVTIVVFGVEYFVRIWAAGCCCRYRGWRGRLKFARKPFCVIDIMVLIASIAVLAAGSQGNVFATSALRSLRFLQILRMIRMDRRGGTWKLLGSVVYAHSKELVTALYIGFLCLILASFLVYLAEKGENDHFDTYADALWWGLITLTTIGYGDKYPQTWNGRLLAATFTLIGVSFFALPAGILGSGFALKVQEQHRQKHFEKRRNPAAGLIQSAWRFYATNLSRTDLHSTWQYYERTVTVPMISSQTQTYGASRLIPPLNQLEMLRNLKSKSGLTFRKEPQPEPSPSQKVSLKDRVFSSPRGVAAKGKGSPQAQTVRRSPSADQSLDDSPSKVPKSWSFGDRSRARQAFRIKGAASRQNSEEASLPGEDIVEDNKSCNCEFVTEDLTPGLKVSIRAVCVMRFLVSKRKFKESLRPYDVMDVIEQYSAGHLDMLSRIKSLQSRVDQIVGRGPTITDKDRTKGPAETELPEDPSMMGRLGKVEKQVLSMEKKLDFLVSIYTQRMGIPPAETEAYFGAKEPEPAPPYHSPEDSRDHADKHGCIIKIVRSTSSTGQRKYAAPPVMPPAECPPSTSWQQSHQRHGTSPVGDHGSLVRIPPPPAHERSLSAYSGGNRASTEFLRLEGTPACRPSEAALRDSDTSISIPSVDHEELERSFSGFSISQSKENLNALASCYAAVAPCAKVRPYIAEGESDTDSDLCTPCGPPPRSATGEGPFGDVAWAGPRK

The test has as its target Potassium voltage-gated channel subfamily KQT member 2 (Rattus norvegicus) (UniProt O88943). Briefly: potentiators of retigabine-insensitive KCNQ2 W236L, mechanism study for KCNQ2 potentiator project, cell-based, rat KCNQ2 W236L, CHO, automated patch clamp (AID 2558). The conditions noted are these: at 25 µM; outcome: automated patch clamp current.
Regarding `CC(NC(=O)Nc1ccccc1)c1ccccc1` (centres undefined), the outcome was inactive.

For `CCCc1nc2sc3c(c2c(=O)n1NC(=O)CCCl)CCCC3`, the outcome was inactive. The same measure, in the same setting: the result for `Cc1cccc(NC(=O)c2nc(S(=O)(=O)Cc3ccccc3)ncc2Cl)c1` reads “inactive”; that for `CCC1(C)Cc2c(sc3[nH]c(=S)n(Cc4ccccc4)c(=O)c23)CO1` (centres undefined), “inactive”; that for `CCCCNC(=O)Nc1c(C)cc(SC#N)cc1C`, “inactive”. The same measure, in the same setting: the result for `COc1cccc(NC(=O)C2C(c3ccccc3)C2(Cl)Cl)c1` (centres undefined) reads “inactive”; that for `Cc1cccc(NC(=S)NC(=O)c2ccc(Br)o2)c1`, “inactive”. Turning to `O=C(Nc1ccc(Oc2ccccc2)cc1)c1ccco1`, the current increase over 3SD of negative controls (%), hits give high values is 9.43% (active). For the compound `S=C(NCc1ccc(Cl)cc1)NC12CC3CC(CC(C3)C1)C2`, the result was inactive.

For `CS(=O)(=O)c1sc(C(=O)NC(=S)Nc2ccc(OC(F)(F)F)cc2)c2c1C=CCC2`, the result was inactive. The same measure, in the same setting: with `COc1ccc(C(=O)Nc2ncc3c(n2)-c2ccccc2CC3)cc1` the entry was “inactive”; with `Oc1c(Cl)cc(Cl)cc1/C=N/c1ncn[nH]1`, “inactive”; with `CCn1c(O)c(N=NC2=NC(=O)CS2)c2cc(C)ccc21`, “inactive”. The same measure, in the same setting: the result for `Cc1ccc(S(=O)(=O)N2CCN(C(=O)COC(=O)c3c(C)cc(C)cc3C)CC2)c(C)c1` reads “inactive”. Take `Cc1ccc(CS(=O)(=O)c2ncc(Cl)c(C(=O)Nc3nnc(C)s3)n2)cc1`: the current increase over 3SD of negative controls (%), hits give high values was 48.4% (active).

On to `O=C(NNC1=C(C(=O)C(F)(F)F)CCC1)c1ccncc1`, for which the outcome was inactive. The same measure, in the same setting: the result for `CC(NC(=O)Nc1cccc([N+](=O)[O-])c1)c1ccc2c(c1)OCO2` (centres undefined) reads “inactive”. Same read-out and setting: the result for `O=C(NCc1ccc2c(c1)OCO2)c1ccc(Cl)s1` reads “inactive”; that for `CCn1c(=S)[nH]c2sc3c(c2c1=O)CCCCC3`, “inactive”.
